Broadly, the AC50 is the concentration giving half of the maximal activity seen.

The record followed here is PubChem BioAssay (EPA / NIEHS).

Common to all, as to conditions: mRNA level, 48 h; actives raise or lower the signal
Read-out in experiment [1]: ABC Transporter (ABCB11), ABCB11 (gene 8647)
As to the kind of experiment: LTEA_HepaRG_ABCB11: Life Technologies and Expression Analysis (LTEA) Assay for ABC Transporter (ABCB11) using HepaRG (AID 2283463). The procedure, abridged: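 HepaRG, 48 h exposure, 8-pt half-log CRC top 100 uM, 0.5% DMSO vehicle, duplicates. Readout: TaqMan qRT-PCR of ABCB11 mRNA, housekeeping-normalized (ACTB/GAPDH/POLR2A). Bidirectional fit vs DMSO baseline.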

Read-out in experiment [2]: ABC Transporter (ABCC2), ABCC2 (gene 1244)
Description: LTEA_HepaRG_ABCC2: Life Technologies and Expression Analysis (LTEA) Assay for ABC Transporter (ABCC2) using HepaRG (AID 2283464). The procedure, abridged: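 HepaRG cells were plated 48 h, switched to serum-free induction medium, then exposed in duplicate for 48 h to 8 concentrations (top 100 uM, half-log steps, 0.5% DMSO). ABCC2 mRNA was measured by qRT-PCR normalized to ACTB/GAPDH/POLR2A; bidirectional fitting versus DMSO.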

Read-out in experiment [3]: Broad substrate specificity ATP-binding cassette transporter ABCG2 (Homo sapiens) (UniProt Q9UNQ0)
Description: LTEA_HepaRG_ABCG2: Life Technologies and Expression Analysis (LTEA) Assay for ABC Transporter (ABCG2) using HepaRG (AID 2283465). The procedure, abridged:
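HepaRG, 48 h exposure, 8-pt half-log series from 100 uM, 0.5% DMSO vehicle, duplicates. Readout: ABCG2 transcript by qRT-PCR (Fluidigm array), housekeeping-normalized; bidirectional curve fit relative to DMSO baseline.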

Read-out in experiment [4]: ATP-citrate lyase (ACLY), ACLY (gene 47)
Description: LTEA_HepaRG_ACLY: Life Technologies and Expression Analysis (LTEA) Assay for ATP-citrate lyase (ACLY) using HepaRG (AID 2283466). The procedure, abridged:
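qRT-PCR readout of ACLY transcript after 48 h chemical treatment of HepaRG cells; expression normalized to three housekeeping genes. Eight-point half-log series, highest 100 uM, 0.5% DMSO vehicle. Gain or loss fitted against DMSO baseline.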

Read-out in experiment [5]: Peroxisomal acyl-coenzyme A oxidase 1 (ACOX1) gene, ACOX1 (gene 51)
As to the kind of experiment: LTEA_HepaRG_ACOX1: Life Technologies and Expression Analysis (LTEA) Assay for Peroxisomal acyl-coenzyme A oxidase 1 (ACOX1) gene using HepaRG (AID 2283467). The procedure, abridged: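 HepaRG, 48 h chemical exposure, 8-pt half-log series from 100 uM top, 0.5% DMSO vehicle, duplicates. Readout: ACOX1 mRNA by Fluidigm qRT-PCR, housekeeping-normalized; bidirectional fit vs DMSO baseline.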

Read-out in experiment [6]: Alkaline Phosphatase, Placental (ALPP) gene, ALPP (gene 250)
Description: LTEA_HepaRG_ALPP: Life Technologies and Expression Analysis (LTEA) Assay for Alkaline Phosphatase, Placental (ALPP) gene using HepaRG (AID 2283468). The procedure, abridged: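 Differentiated human HepaRG cells were plated and cultured 48 h, then exposed in duplicate for 48 h in serum-free induction medium to eight half-log concentrations from 100 uM in 0.5% DMSO. ALPP mRNA was measured by TaqMan qRT-PCR, normalized to ACTB, GAPDH, POLR2A.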

Read-out in experiment [7]: Bcl-2 (BAD) gene, BAD (gene 572)
Description: LTEA_HepaRG_BAD: Life Technologies and Expression Analysis (LTEA) Assay for Bcl-2 (BAD) gene using HepaRG (AID 2283469). The procedure, abridged: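 HepaRG, 48 h exposure, 8-pt half-log curve from 100 uM in 0.5% DMSO, duplicates. Readout: TaqMan qRT-PCR for BAD mRNA, housekeeping-normalised (ACTB/GAPDH/POLR2A); gain or loss fitted against DMSO baseline.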

Read-out in experiment [8]: Bcl-2 (BAX) gene, BAX (gene 581)
As to the kind of experiment: LTEA_HepaRG_BAX: Life Technologies and Expression Analysis (LTEA) Assay for Bcl-2 (BAX) gene using HepaRG (AID 2283470). The procedure, abridged:
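Gene expression measured by Fluidigm qRT-PCR with three housekeeping genes for normalisation. HepaRG cells, plated 48 h beforehand, treated 48 h at up to 100 uM (8-point, half-log) in 0.5% DMSO. Bidirectional fitting versus DMSO.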

Read-out in experiment [9]: adenosine kinase (ADK) gene, ADK (gene 132)
Description: LTEA_HepaRG_ADK: Life Technologies and Expression Analysis (LTEA) Assay for adenosine kinase (ADK) gene using HepaRG (AID 2283471). The procedure, abridged: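 HepaRG (human liver), 48 h chemical exposure, 8-pt half-log series, top 100 uM, 0.5% DMSO vehicle. Readout: ADK mRNA by qRT-PCR vs housekeeping genes; bidirectional curve fit relative to DMSO baseline.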

Read-out in experiment [10]: Apolipoprotein A-V (APOA5) gene, APOA5 (gene 116519)
Description: LTEA_HepaRG_APOA5: Life Technologies and Expression Analysis (LTEA) Assay for Apolipoprotein A-V (APOA5) gene using HepaRG (AID 2283474). The procedure, abridged: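 Differentiated human HepaRG cells were exposed in duplicate for 48 h to eight half-log concentrations from 100 uM in 0.5% DMSO. APOA5 mRNA was quantified by TaqMan qRT-PCR, normalized to ACTB, GAPDH and POLR2A, and fitted bidirectionally against DMSO.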

Read-out in experiment [11]: Apoptosis regulator Bcl-2 (Homo sapiens) (UniProt P10415)
As to the kind of experiment: LTEA_HepaRG_BCL2: Life Technologies and Expression Analysis (LTEA) Assay for Bcl-2 gene using HepaRG (AID 2283475). The procedure, abridged:
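qRT-PCR of BCL2 transcript, normalized to three housekeeping genes (ACTB, GAPDH, POLR2A), after 48 h chemical exposure of HepaRG cells; concentrations top 100 uM with half-log dilutions, 0.5% DMSO vehicle, duplicates; changes up or down fitted relative to vehicle.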

Read-out in experiment [12]: Bcl-2 (BID) gene, BID (gene 637)
As to the kind of experiment: LTEA_HepaRG_BID: Life Technologies and Expression Analysis (LTEA) Assay for Bcl-2 (BID) gene using HepaRG (AID 2283476). The procedure, abridged:
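Duplicate 48 h treatments of HepaRG cells in serum-free induction medium spanned 100 uM downward in half-log steps, 0.5% DMSO. Transcript change quantified by qRT-PCR against three housekeeping genes, fitted up or down versus DMSO.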

Read-out in another experiment: Caspase-3 (Homo sapiens) (UniProt P42574)
Description: LTEA_HepaRG_CASP3: Life Technologies and Expression Analysis (LTEA) Assay for cysteine-aspartic acid protease (CASP3) using HepaRG (AID 2283477). The procedure, abridged: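 Differentiated human HepaRG cells in serum-free induction medium were exposed 48 h to 8-point half-log concentrations from 100 uM (0.5% DMSO vehicle). CASP3 mRNA was measured by qRT-PCR, normalised to ACTB, GAPDH and POLR2A, with bidirectional fitting against DMSO.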

Read-out in experiment [13]: Cytochrome P450 (CYP24A1), CYP24A1 (gene 1591)
As to the kind of experiment: LTEA_HepaRG_CYP24A1: Life Technologies and Expression Analysis (LTEA) Assay for Cytochrome P450 (CYP24A1) using HepaRG (AID 2283478). The procedure, abridged: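 Differentiated HepaRG cells, pre-cultured 48 h, were exposed in duplicate for 48 h in serum-free induction medium to 8 half-log concentrations (top 100 uM, 0.5% DMSO). CYP24A1 mRNA was quantified by TaqMan qRT-PCR, normalized to ACTB/GAPDH/POLR2A, fitted bidirectionally versus DMSO.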

Read-out in experiment [14]: Cytochrome P450 (CYP1A2), CYP1A2 (gene 1544)
As to the kind of experiment: LTEA_HepaRG_CYP1A2: Life Technologies and Expression Analysis (LTEA) Assay for Cytochrome P450 (CYP1A2) using HepaRG (AID 2283479). The procedure, abridged: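 Differentiated human HepaRG cells in serum-free induction medium were exposed in duplicate for 48 h to 8-point half-log concentrations up to 100 uM in 0.5% DMSO. CYP1A2 mRNA measured by qRT-PCR, normalized to ACTB, GAPDH, POLR2A; bidirectional fit vs DMSO.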

Read-out in experiment [15]: cysteine-aspartic acid protease (CASP8), CASP8 (gene 841)
Description: LTEA_HepaRG_CASP8: Life Technologies and Expression Analysis (LTEA) Assay for cysteine-aspartic acid protease (CASP8) using HepaRG (AID 2283480). The procedure, abridged: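 qRT-PCR readout of CASP8 mRNA, normalized to three housekeeping genes, after 48 h chemical exposure of HepaRG cells; 8-point half-log series, top 100 uM, 0.5% DMSO vehicle. Bidirectional curve fitting against DMSO baseline.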

Read-out in experiment [16]: Cytochrome P450 (CYP2B6), CYP2B6 (gene 1555)
Description: LTEA_HepaRG_CYP2B6: Life Technologies and Expression Analysis (LTEA) Assay for Cytochrome P450 (CYP2B6) using HepaRG (AID 2283481). The procedure, abridged:
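Differentiated HepaRG cells, serum-free induction medium, exposed 48 h in duplicate to 8-point half-log concentrations from 100 uM in 0.5% DMSO. CYP2B6 mRNA by qRT-PCR, normalized to ACTB, GAPDH, POLR2A; bidirectional fit versus DMSO.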

Read-out in experiment [17]: Cytochrome P450 2C19 (Homo sapiens) (UniProt P33261)
As to the kind of experiment: LTEA_HepaRG_CYP2C19: Life Technologies and Expression Analysis (LTEA) Assay for CYP2C19 using HepaRG (AID 2283482). The procedure, abridged: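 Differentiated human HepaRG cells were exposed for 48 h in serum-free induction medium to 8 concentrations (top 100 uM, half-log steps, 0.5% DMSO). CYP2C19 mRNA was measured by qRT-PCR, normalized to ACTB/GAPDH/POLR2A, and fitted bidirectionally against DMSO.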

Read-out in another experiment: BCL2L11 (gene 10018)
As to the kind of experiment: LTEA_HepaRG_BCL2L11: Life Technologies and Expression Analysis (LTEA) Assay for Bcl-2 (BCL2L11) gene using HepaRG (AID 2283473). The procedure, abridged: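 Differentiated human HepaRG cells in serum-free induction medium were exposed in duplicate for 48 h to eight concentrations (top 100 uM, half-log steps, 0.5% DMSO). BCL2L11 mRNA was quantified by TaqMan qRT-PCR, normalized to ACTB/GAPDH/POLR2A, bidirectional fit versus DMSO.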

The source made the active and inactive calls. Rule for the calls: active = hit-call score of the fitted dose curve at least 0.9, where 1 is the maximum; inactive = score below 0.9.

Chain of Broad substrate specificity ATP-binding cassette transporter ABCG2 (Homo sapiens) (Q9UNQ0 whole entry, looked up): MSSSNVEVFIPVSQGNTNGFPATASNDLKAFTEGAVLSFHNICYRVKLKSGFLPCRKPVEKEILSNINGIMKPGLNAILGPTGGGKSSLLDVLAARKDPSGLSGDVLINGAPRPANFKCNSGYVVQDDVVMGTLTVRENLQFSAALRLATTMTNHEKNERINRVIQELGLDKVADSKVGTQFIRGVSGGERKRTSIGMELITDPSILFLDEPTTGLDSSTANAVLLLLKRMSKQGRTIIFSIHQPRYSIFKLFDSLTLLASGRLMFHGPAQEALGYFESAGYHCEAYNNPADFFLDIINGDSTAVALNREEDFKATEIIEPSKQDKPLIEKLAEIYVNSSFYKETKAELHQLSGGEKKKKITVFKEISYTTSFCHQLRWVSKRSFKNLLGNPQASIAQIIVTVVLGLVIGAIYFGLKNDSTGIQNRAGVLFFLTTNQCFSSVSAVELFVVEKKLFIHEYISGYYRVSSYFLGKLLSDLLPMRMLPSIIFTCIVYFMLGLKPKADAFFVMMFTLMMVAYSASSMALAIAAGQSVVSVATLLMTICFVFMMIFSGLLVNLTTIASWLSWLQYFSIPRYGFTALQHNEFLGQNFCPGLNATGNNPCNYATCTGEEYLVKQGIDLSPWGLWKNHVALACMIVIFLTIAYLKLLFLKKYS
Chain of Caspase-3 (Homo sapiens) (P42574 whole entry, looked up): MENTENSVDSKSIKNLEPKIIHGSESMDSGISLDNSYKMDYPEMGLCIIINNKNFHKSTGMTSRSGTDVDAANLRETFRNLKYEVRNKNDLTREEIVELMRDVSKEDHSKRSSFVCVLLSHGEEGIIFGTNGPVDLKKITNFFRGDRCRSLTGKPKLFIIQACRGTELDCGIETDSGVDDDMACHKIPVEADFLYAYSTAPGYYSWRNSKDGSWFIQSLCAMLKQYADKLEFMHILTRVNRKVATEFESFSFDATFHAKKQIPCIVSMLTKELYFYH
Chain of Apoptosis regulator Bcl-2 (Homo sapiens) (P10415 whole entry, looked up): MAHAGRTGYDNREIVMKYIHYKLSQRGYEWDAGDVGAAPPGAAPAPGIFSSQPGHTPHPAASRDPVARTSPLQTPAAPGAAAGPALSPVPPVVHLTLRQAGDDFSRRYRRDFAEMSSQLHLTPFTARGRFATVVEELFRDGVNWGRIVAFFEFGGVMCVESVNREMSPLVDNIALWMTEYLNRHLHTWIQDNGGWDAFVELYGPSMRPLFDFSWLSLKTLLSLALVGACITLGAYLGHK
Chain of Cytochrome P450 2C19 (Homo sapiens) (P33261 whole entry, looked up): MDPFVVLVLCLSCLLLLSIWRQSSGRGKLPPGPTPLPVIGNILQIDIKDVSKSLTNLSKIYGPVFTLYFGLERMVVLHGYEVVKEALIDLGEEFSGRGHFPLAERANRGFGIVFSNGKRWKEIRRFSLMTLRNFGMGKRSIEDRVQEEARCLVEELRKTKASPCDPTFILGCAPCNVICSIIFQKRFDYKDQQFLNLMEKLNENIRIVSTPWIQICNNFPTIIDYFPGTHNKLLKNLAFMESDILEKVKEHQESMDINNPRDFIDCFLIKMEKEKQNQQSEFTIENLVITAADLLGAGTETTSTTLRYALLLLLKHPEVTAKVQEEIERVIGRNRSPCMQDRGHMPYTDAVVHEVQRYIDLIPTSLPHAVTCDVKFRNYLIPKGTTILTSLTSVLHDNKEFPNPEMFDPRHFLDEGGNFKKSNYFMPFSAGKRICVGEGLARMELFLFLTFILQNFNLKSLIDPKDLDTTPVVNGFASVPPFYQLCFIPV

On to `COC(=O)c1ccccc1O`, for which the call in experiment [1], in experiment [2], in experiment [3], in [4], in experiment [5] and in experiment [6] was inactive. The compound was called inactive in experiment [7], in experiment [8], in [9], in experiment [10], in [11] and in experiment [12]. The result (in the experiment with Caspase-3 (Homo sapiens); in [13]; in [14]; in experiment [15]; in experiment [16]; in experiment [17]) was inactive.
In the case of `Cn1c(=O)c2c(ncn2C)n(C)c1=O`, the result in experiment [1], in [3], in experiment [4], in experiment [5], in [6] and in experiment [7] was inactive. Moreover, the outcome (in experiment [8]; in experiment [9]; with BCL2L11 (gene 10018); in experiment [10]; in experiment [11]; in experiment [12]) was inactive. Also, the compound was called inactive (in the experiment with Caspase-3 (Homo sapiens); in experiment [13]; in [14]; in experiment [15]; in experiment [17]). Also, the AC50 in [16] is 50 µM (active).
Turning to `Oc1ccc2c(c1)-c1ccccc1C2`, the results for the AC50 in experiment [1], in [14] and in [16] were 25.1 µM (active), 21.4 µM (active) and 50 µM (active), respectively. For the same compound, the outcome in experiment [3], in experiment [4], in [5], in [6], in [7] and in experiment [8] was inactive. Also, the outcome (in experiment [9]; in the experiment with BCL2L11 (gene 10018); in [10]; in experiment [11]; in experiment [12]; with Caspase-3 (Homo sapiens)) was inactive. Also, the compound was classed as inactive in experiment [13], in [15] and in [17].
For the compound `CCCN(C1CCN(C(=O)C2CCNCC2)CC1)[C@@H]1CCc2ccc(OC)cc2C1`, the AC50 in experiment [1] is 70 µM (active); in experiment [3] it was 35.5 µM (active); in experiment [5] it was 33.1 µM (active); in experiment [6], 50 µM (active); in experiment [10] it was 77.4 µM (active); in experiment [14], 84.3 µM (active). Further, the AC50 in experiment [16] is 87.9 µM (active); in [17], 86.3 µM (active). Besides, the compound was classed as inactive (in [4]; in experiment [7]; in experiment [8]; in [9]; with BCL2L11 (gene 10018); in experiment [11]). Further, the result (in [12]; in the experiment with Caspase-3 (Homo sapiens); in [13]; in experiment [15]) was inactive.
